PubChem BioAssay AID651610 (Broad Institute, 2012)
Among all 360,000 compounds or so, about 3,900 (1.1%) were called active.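 Rule for the calls: active = mean replicate inhibition score of at least 50 and every replicate individually at or above 50; inconclusive = only one of the two criteria met; inactive = mean below 50 and not all replicates reaching 50.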 Many of the other results were omitted from the sample, so actives are more common in it than they were.

test: inhibitors of HIV-1 Env-driven cell-cell fusion, primary screen, HeLa-JRFL effector, CEM21 target cells, luciferase (AID 651610); conditions: stronger effect = higher value; at 16.7 µM unless noted;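 note: 0% = plate neutral controls and 100% = maraviroc near 300 nM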

inhibition, inactive:
COc1ccc2c3c(n(C)c2c1)[C@@H](CO)N(C(C)=O)CC31CCN(C(=O)C2CC2)CC1 3.46%
C[C@H](O)C#Cc1cnc2c(c1)C(=O)N([C@@H](C)CO)C[C@H](C)[C@@H](CN(C)C(=O)c1ccncc1)O2 -14.6%
c1ccc(CNc2ncnc3[nH]ncc23)cc1 27.4% [at 12.3 µM]
Cc1ccc(-c2noc(CSc3nnc(-c4cccs4)n3C)n2)cc1 19.8% [at 12.3 µM]
Cc1cc(C)cc(N2C(=O)CSC2c2cccc([N+](=O)[O-])c2)c1 (centres undefined) -6.42%
C[C@@H]1CN([C@H](C)CO)C(=O)c2c(c3ccccc3n2C)-c2ccccc2CO[C@H]1CN(C)S(=O)(=O)c1ccccc1F 6.3%
C[C@@H]1CCCCO[C@@H](CN(C)Cc2ccc3c(c2)OCO3)[C@@H](C)CN([C@@H](C)CO)C(=O)c2cc(NC(=O)C3CCCCC3)ccc2O1 -19.5%
C[C@H](NC(=O)C[C@H]1CC[C@H]2[C@@H](COC[C@H](O)CN2C(=O)Nc2cccc(Cl)c2)O1)c1ccccc1 -9.13%
CC(=O)c1ccc(-c2nnc(CCC(=O)N(C)Cc3cnc4ccccn34)o2)s1 0.752% [at 12.3 µM]
C/C=C/c1ccccc1[C@H]1[C@@H](C#N)N(C(=O)Cc2ccccn2)[C@@H]1CO -20.6%
CC(C)NC(=O)N(C)C[C@H]1Oc2ncc(-c3cccc(C#N)c3)cc2C(=O)N([C@@H](C)CO)C[C@H]1C 8.57%
Cc1noc(C)c1S(=O)(=O)Nc1ccc2c(c1)CC(=O)N([C@@H](C)CO)C[C@H](C)[C@@H](CN(C)S(=O)(=O)c1cn(C)cn1)O2 -11.7%
C[C@@H]1CN([C@@H](C)CO)C(=O)c2cc(C#CCc3ccccc3)cnc2O[C@@H]1CN(C)C(=O)C1CCOCC1 6.96%
O=C(C[C@H]1C[C@@H]2c3cc(NC(=O)C4CCC4)ccc3O[C@@H]2[C@H](CO)O1)NCCN1CCCCC1 16.8%
O=C(C[C@@H]1C[C@H]2c3cc(NC(=O)Nc4ccccc4)ccc3O[C@H]2[C@@H](CO)O1)NC1CCCCC1 6.41%
O=C(N[C@H]1CC[C@@H](CCNC(=O)C2CCC2)O[C@@H]1CO)c1ccncc1 7.35%
COc1ccc(S(=O)(=O)N(C)C[C@@H]2OCCCC[C@H](C)Oc3ccc(NC(=O)NC(C)C)cc3C(=O)N([C@@H](C)CO)C[C@@H]2C)cc1 8.34%
COc1ccc(S(=O)(=O)N(C)C[C@@H]2OCCCC[C@@H](C)Oc3ccc(NS(=O)(=O)c4ccccc4)cc3C(=O)N([C@@H](C)CO)C[C@H]2C)cc1 -2.53%
O=C(Cc1ccncc1)Nc1ccc2c(c1)[C@@H]1C[C@H](CC(=O)N3CCCCC3)O[C@H](CO)[C@@H]1O2 9.17%
O=C(C[C@H]1C[C@H]2c3cc(NC(=O)Cc4ccncc4)ccc3O[C@H]2[C@@H](CO)O1)NCc1cccc(F)c1 3.14%
C[C@H]1CN([C@@H](C)CO)C(=O)c2cc(Br)cnc2O[C@@H]1CN(C)S(=O)(=O)c1ccc(F)cc1 48%
C#CC(C)(C)NC(=O)CSc1nc2c(c(=O)n(C)c(=O)n2C)n1CCCC -13.9% [at 12.3 µM]
C[C@@H]1CN([C@H](C)CO)S(=O)(=O)c2ccc(Br)cc2O[C@@H]1CN(C)Cc1cncnc1 -25.8%
Cc1noc(C)c1S(=O)(=O)Nc1ccc2c(c1)CC(=O)N([C@H](C)CO)C[C@@H](C)[C@@H](CN(C)Cc1ccc(C(=O)O)cc1)O2 20.1%
C[C@@H]1CN([C@@H](C)CO)C(=O)Cc2cc(NC(=O)C3CCCCC3)ccc2O[C@@H]1CN(C)CC1CCCCC1 -8.61%
COc1cccc(S(=O)(=O)Nc2ccc3c(c2)[C@@H]2C[C@H](CC(=O)NC4CCCCC4)O[C@H](CO)[C@@H]2O3)c1 -12.8%
O=C(CCN1CCCCC1)N[C@@H]1C=C[C@@H](CC(=O)N2CCC(Cc3ccccc3)CC2)O[C@H]1CO 3.09%
Cc1ccccc1S(=O)(=O)N[C@H]1CC[C@@H](CCn2cc(Cc3ccccc3)nn2)O[C@H]1CO 0.428%
C[C@@H]1CCCCO[C@@H](CN(C)C(=O)CCC(F)(F)F)[C@H](C)CN([C@@H](C)CO)C(=O)c2cc(NC(=O)CCCN(C)C)ccc2O1 -15.3%
C[C@@H]1CN([C@H](C)CO)C(=O)c2cccc(NC(=O)Nc3cccc4ccccc34)c2O[C@@H]1CN(C)Cc1ccccc1 -16.3%
COc1ccc([Si](C)(C)[C@@H]2[C@@H](CCO)O[C@]3(C(=O)N(Cc4cccc(N5CCCCC5=O)c4)c4ccccc43)[C@H]2C)cc1 -10.1%
O=C(Nc1ccc(N2CCN(C(=O)c3ccccc3)CC2)c(Cl)c1)c1ncn[nH]1 5.87% [at 12.3 µM]
CCCOc1ccc(F)cc1-c1cc(C(=O)NCc2ccc(F)cc2)[nH]n1 -16.3% [at 12.3 µM]
CO[C@@H]1CN(C)C(=O)c2cc(NC(=O)c3ccc(F)cc3)ccc2OC[C@H](C)NC[C@@H]1C -6.15%
CC(C)NC(=O)Nc1ccc2c(c1)CC(=O)N([C@H](C)CO)C[C@@H](C)[C@H](CN(C)S(=O)(=O)c1ccccc1)O2 2.93%
COc1ccccc1C(=O)COC(=O)CNS(=O)(=O)c1ccc(NC(C)=O)cc1 -8.08% [at 12.3 µM]
COc1ccc(-c2cc(-c3ccc(N)cc3)nc(N)c2C#N)cc1OC 22.6% [at 12.3 µM]
CO[C@@H]1CN(C)C(=O)c2ccc(NC(=O)c3ccc(F)cc3)cc2OC[C@H](C)NC[C@@H]1C -0.21%
COc1ccc(NC(=O)Nc2ccc3c(c2)CC(=O)N([C@H](C)CO)C[C@H](C)[C@H](CN(C)S(=O)(=O)c2ccc(OC)cc2)O3)cc1 42.7%
C[C@H](CO)N1C[C@H](C)[C@@H](CN(C)C(=O)c2ccccc2)OCCCC[C@H](C)Oc2ccc(NC(=O)c3ccccc3)cc2C1=O -52.7%
Cc1ccc(S(=O)(=O)N2CCC(C(=O)N3CCCCCCC3)CC2)cc1 -2.71% [at 12.3 µM]
C[C@@H](CN1C2=NC[C@@H](Cc3ccccc3)N2C[C@H]1Cc1ccc(O)cc1)NC(=O)CCC1CCCCC1 -12.9% [at 12.3 µM]
C/C=C/c1ccc2c(c1)O[C@H](CN(C)C(=O)c1ccc3c(c1)OCO3)[C@@H](C)CN([C@H](C)CO)S2(=O)=O -3.13%
CCCCNC(=O)N(O)C1N(/N=C/c2ccc(N(C)C)cc2)C(=S)SC1(C)C (centres undefined) 10.2% [at 12.3 µM]
COC(C(=O)Nc1ccc(S(=O)(=O)Nc2ccc(C)c(C)c2)cc1)c1ccccc1 (centres undefined) -13.7% [at 12.3 µM]
C[C@@H]1CN([C@@H](C)CO)S(=O)(=O)c2ccc(C#Cc3ccc(F)cc3)cc2O[C@H]1CN(C)C(=O)NC1CCCC1 -2.36%

inhibition, active:
O=C(c1ccccc1)N1CCN(c2cc(-c3ccccc3)nc3cc(-c4cccc(Cl)c4)nn23)CC1 57.4% [at 12.3 µM]
C[C@@H]1CN([C@@H](C)CO)C(=O)Cc2cc(NC(=O)Nc3ccccc3)ccc2O[C@@H]1CN(C)S(=O)(=O)c1ccc(F)cc1 56.4%
COc1ccc(NC(=O)Nc2ccc3c(c2)CC(=O)N([C@H](C)CO)C[C@H](C)[C@H](CN(C)S(=O)(=O)c2ccccc2)O3)cc1 59.1%
O=C(C[C@@H]1C[C@H]2c3cc(NS(=O)(=O)c4ccc(F)cc4)ccc3O[C@H]2[C@@H](CO)O1)NCc1ccccc1F 56.4%
C[C@H]1CN([C@@H](C)CO)C(=O)c2ccccc2-c2ccccc2CO[C@H]1CN(C)S(=O)(=O)c1cccc(C#N)c1 56.8%
C[C@H]1CN([C@@H](C)CO)C(=O)c2cc(NC(=O)Nc3ccc4c(c3)OCO4)ccc2O[C@H]1CN(C)S(=O)(=O)c1ccc(F)cc1 68.9%
C[C@H]1CN([C@@H](C)CO)C(=O)c2cccc(NC(=O)Nc3ccc(C(F)(F)F)cc3)c2O[C@H]1CN(C)S(=O)(=O)c1ccccc1 69.3%
C[C@H](CO)N1C[C@H](C)[C@H](CN(C)S(=O)(=O)c2cccs2)Oc2ccc(NS(=O)(=O)c3ccc(Cl)cc3)cc2CC1=O 55.2%
CCCCn1c(SCC(=O)NCCc2ccc(OC)c(OC)c2)nc2c1c(=O)n(C)c(=O)n2C 114% [at 12.3 µM]
CC(=O)Nc1ccc(S(=O)(=O)Nc2ccc(N3CCCCC3)cc2)cc1 68.2% [at 12.3 µM]
COC(=O)[C@]12C[C@H](CC(=O)NCc3ccc(C)o3)C(=O)N(CCC3=CCCCC3)C1=C[C@H](C(C)(C)C)O[C@@H]2C 70.3% [at 12.3 µM]
O=C(CCS(=O)(=O)c1ccccc1)Nc1nc2c(s1)CCCC2 60.1% [at 12.3 µM]
COc1ccc(-c2nn(C)c(=O)c3ccccc23)cc1NC(=O)COc1ccccc1 79.8% [at 12.3 µM]
